Experiment [1] in a line: NCI Yeast Anticancer Drug Screen. Data for the rad50 strain (AID 155).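 Note: 0% = growth of vehicle-only cultures of the same strain.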 As to conditions: S. cerevisiae rad50 strain growth inhibition; at 50.0 µM; stronger effect = higher value. In short, it runs like this: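 Vehicle-treated cultures provide the reference for the growth inhibition reported for compound-exposed, repair-deficient yeast.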
Experiment [2] can be described thus: NCI Yeast Anticancer Drug Screen. Data for the mec2-1 strain (AID 157). As to conditions: S. cerevisiae mec2-1 strain, at 50.0 µM, stronger effect = higher value. In short, it runs like this:
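Growth inhibition is read against vehicle-treated controls after compound exposure of the mec2-1 yeast strain, which is defective in DNA damage repair or cell cycle control.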

Experiment [3] is described as follows: NCI Yeast Anticancer Drug Screen. Data for the sgs1 mgt1 strain (AID 161).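 Note: 0% = growth of cultures given vehicle only.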 As to conditions: S. cerevisiae sgs1 mgt1 strain, at 50.0 µM, stronger effect = higher value. Summed up: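 This yeast growth screen uses a strain with defined DNA-repair lesions; compound-treated growth is compared with vehicle-treated growth.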
Experiment [4] is described as follows: NCI Yeast Anticancer Drug Screen. Data for the cln2 rad14 strain (AID 165).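 Note: 0% = growth equal to vehicle treated cultures.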 As to conditions: S. cerevisiae cln2 rad14 strain, at 50.0 µM, stronger effect = higher value. In short, it runs like this:
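Growth inhibition, relative to vehicle-treated controls, is the read-out. The test organism is a yeast strain with defined genetic alterations, cln2 rad14.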

Experiment [5] in a line: NCI Yeast Anticancer Drug Screen. Data for the bub3 strain (AID 167). As to conditions: S. cerevisiae bub3 mutant strain, at 50.0 µM, stronger effect = higher value. Summed up: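 Mutant yeast screening strain plus compound; vehicle-treated cultures serve as the 0% inhibition reference.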
The nature of experiment [6]: NCI Yeast Anticancer Drug Screen. Data for the mlh1 rad18 strain (AID 175). The conditions noted are these: S. cerevisiae mlh1 rad18 strain growth inhibition; at 50.0 µM; stronger effect = higher value. In short, it runs like this: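 Cells of a genetically altered yeast strain, deficient in DNA damage repair, were treated with compound. Their growth was then compared with that of vehicle-treated cultures to give inhibition.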

Data on 37 compounds can be found in PubChem BioAssay (NCI).

This is part of a sample that, as a whole, favours compounds with a hit. Of some 79,000 tested, about 15% had one in any assay. Values without a mark were called inactive. Calls of active or inactive are those of the source. Cut-off read from the data, not from the text of the source: active = growth inhibition above about 70%; inactive = the rest.

Regarding `CCCCNCC(=O)Nc1ccc(C(=O)OC(C)C)cc1`, the growth inhibition in experiment [1] was -1.9%; in experiment [2] it was -18.1%; in experiment [3], -5.95%; in experiment [4] it was -35.3%; in experiment [5] it was 10.8%; in experiment [6], -1.75%.

Consider `NC(=O)Nc1ccc(Cl)cc1[N+](=O)[O-]`, for which the growth inhibition was -4.35% in experiment [1]; -8.5% in experiment [2]; 17.6% in experiment [3]; -46.5% in experiment [4]; -6.45% in experiment [5]; -7.1% in experiment [6].

`CC(C)(O)C(Br)(Br)Br`: the growth inhibition in experiment [1] is 0.2%; in experiment [2], 3.7%; in experiment [3], -22.4%; in experiment [4], -33%; in experiment [5], -21.9%; in experiment [6], 32.1%.

Take `CN(c1ccccc1)c1nc(Cl)c(Cl)c(Cl)n1`: the growth inhibition in experiment [1] was -0.2%; in experiment [2] it was -11.5%; in experiment [3], 6.55%; in experiment [4] it was -39.9%; in experiment [5], 2.45%; in experiment [6] it was -3.5%.

Consider `CCOC(=O)Nc1cc2c(c(N)n1)N=C(c1ccc(OC)cc1)CN2`, for which the growth inhibition in experiment [1] was 33.1%; in experiment [2], -6.75%; in experiment [3], 24.5%; in experiment [4], 30%; in experiment [5], 21.5%; in experiment [6], 11.2%.

Turning to `CCCc1ccc(N=Nc2ccc(C(=O)O)cc2)cc1`, the growth inhibition in experiment [1] is -1.25%; in experiment [2], -3.4%; in experiment [3] it was -2.9%; in experiment [4] it was -11.9%; in experiment [5], -11.9%; in experiment [6], 0.7%.

As for `CC(=O)Nc1ccc(S(=O)(=O)Nc2cc(Cl)cc(Cl)c2)cc1`, the growth inhibition was 15.7% in experiment [1]; -10.2% in experiment [2]; -0.05% in experiment [3]; 8.75% in experiment [4]; 2.1% in experiment [5]; -7.1% in experiment [6].

Consider `CN1C(=O)C(=O)N(C)C(=O)C1=O`, for which the growth inhibition in experiment [1] was 8.75%; in experiment [2], 11.2%; in experiment [3], 10.7%; in experiment [4], 7.1%; in experiment [5], 12.8%; in experiment [6], 9.6%.

`COC1=C(O)C(=O)N(C)C(=O)C1`: the growth inhibition in experiment [1] was 20.4%; in experiment [2], 9.35%; in experiment [3], 29.2%; in experiment [4] it was 0.75%; in experiment [5] it was -14.7%; in experiment [6] it was 10.8%.

Turning to `O=C1OC(C(O)C(O)C(O)CO)C(O)C1O` (configuration not stated), the growth inhibition in experiment [1] is -9.65%; in experiment [2], -29.9%; in experiment [3], -11.7%; in experiment [4], -40.2%; in experiment [5], 28.3%; in experiment [6] it was 4.65%.

`O=S(=O)(Cl)c1c(F)c(F)c(F)c(F)c1F`: the growth inhibition in experiment [1] was -31.3%; in experiment [2], -41.1%; in experiment [3], -19.9%; in experiment [4] it was 24.1%; in experiment [5] it was -0.25%; in experiment [6], -21.4%.

As for `COc1ccc(N2C(=O)C3c4[nH]c5ccccc5c4C4CCCCCCCCCC4C3C2=O)cc1` (configuration not stated), the growth inhibition was -6.15% in experiment [1]; -25.9% in experiment [2]; 0% in experiment [3]; -39.6% in experiment [4]; -15.3% in experiment [5]; -30.2% in experiment [6].

Consider `CCN(Cc1ccc(C(=O)OC)cc1)c1cccc(NC(C)=O)c1`, for which the growth inhibition in experiment [1] is 33.5%; in experiment [2], 6.7%; in experiment [3], 29.9%; in experiment [4] it was -9.7%; in experiment [5], 20.3%; in experiment [6], 34%.

With `Cc1ccc(C)c(NCc2ccccc2)c1`, the growth inhibition was 41.6% in experiment [1]; 20.1% in experiment [2]; 8.85% in experiment [3]; -16.9% in experiment [4]; 36.9% in experiment [5]; 24.3% in experiment [6].

As for `CC([C@H]1CC[C@H]2[C@@H]3CC=C4C[C@@H](O)CC[C@]4(C)[C@H]3CC[C@]12C)C(O)(c1ccccc1)c1ccccc1` (some centres not stated), the growth inhibition in experiment [1] was 40.9%; in experiment [2] it was 19.8%; in experiment [3] it was 43.4%; in experiment [4] it was 37.6%; in experiment [5], 23.4%; in experiment [6], 25.2%.

In the case of `N#Cc1cccc(/C=C\C(=O)c2ccccc2)c1`, the growth inhibition was 22.9% in experiment [1]; 8.65% in experiment [2]; 5.4% in experiment [3]; 17.3% in experiment [4]; 61% in experiment [5]; 13.9% in experiment [6].

Turning to `CCCC(C)OS(=O)(=O)c1ccc(C)cc1` (configuration not stated), the growth inhibition in experiment [1] is 13%; in experiment [2] it was -6.55%; in experiment [3] it was 0.75%; in experiment [4] it was -36.5%; in experiment [5], 8.85%; in experiment [6], 5.05%.

Take `CCOC(=O)C1=NC(c2ccccc2)(c2ccccc2)OC1=C(Cl)Cl`: the growth inhibition in experiment [1] was 0.8%; in experiment [2], -16.4%; in experiment [3] it was -0.2%; in experiment [4] it was 19.8%; in experiment [5], -11.4%; in experiment [6], -10.5%.

For the compound `NC(=O)c1cc2c(c3c1CCCC3)CCCC2`, the growth inhibition in experiment [1] is 4.2%; in experiment [2], -6.6%; in experiment [3] it was -3.55%; in experiment [4], -52%; in experiment [5] it was -13.9%; in experiment [6], -2.3%.

`COc1cccc2c1C(=O)c1c(O)c3c(c(O)c1C2=O)CC(O)(C(C)=O)CC3O` (configuration not stated): the growth inhibition is 61.5% in experiment [1]; 12.5% in experiment [2]; 39% in experiment [3]; 17.1% in experiment [4]; 34.4% in experiment [5]; 50.5% in experiment [6].

In the case of `N#CCC(=O)N1CCCCC1`, the growth inhibition was -8.3% in experiment [1]; -12.1% in experiment [2]; 9.9% in experiment [3]; -3.15% in experiment [4]; 3.1% in experiment [5]; -19.8% in experiment [6].

On to `O=[N+]([O-])c1ccc(F)cc1C(F)(F)F`, for which the growth inhibition in experiment [1] was 19.1%; in experiment [2] it was -17.4%; in experiment [3], 32.4%; in experiment [4] it was -10.2%; in experiment [5], 0.2%; in experiment [6], 43.5%.

Consider `O=C1CCCC2=C1CC1=C(CCCC1=O)N2c1ccc([N+](=O)[O-])cc1`, for which the growth inhibition in experiment [1] was -35.8%; in experiment [2], -30.1%; in experiment [3], -42%; in experiment [4], -10.3%; in experiment [5], 0.45%; in experiment [6], -19.3%.

Regarding `O=P(Nc1ccc(Cl)cc1)(c1ccc(Cl)cc1)c1ccc(Cl)cc1`, the growth inhibition in experiment [1] is 17.6%; in experiment [2] it was 6.05%; in experiment [3], 4.05%; in experiment [4], -16.1%; in experiment [5], -0.15%; in experiment [6], 20.9%.

With `CCOC1([N+](=O)[O-])c2ccccc2-c2nc3ccccc3cc21` (configuration not stated), the growth inhibition was 96.8% (active) in experiment [1]; 75.5% (active) in experiment [2]; 74% (active) in experiment [3]; 63.7% in experiment [4]; 78.8% (active) in experiment [5]; 92.4% (active) in experiment [6].

Turning to `O=C1c2ccsc2C(=O)c2sc(CO)cc21`, the growth inhibition in experiment [1] was 90.3% (active); in experiment [2], 91.2% (active); in experiment [3], 91% (active); in experiment [4] it was 91.8% (active); in experiment [5] it was 90% (active); in experiment [6], 83% (active).

In the case of `N#C/C(=C\c1ccc2ccccc2c1)c1ccccc1`, the growth inhibition in experiment [1] is 37.9%; in experiment [2], 14.9%; in experiment [3] it was 12.8%; in experiment [4] it was 17%; in experiment [5], 25.7%; in experiment [6], 52%.

Take `O=C1CCC(C(=O)Nc2ccc(Cl)cc2Cl)N1` (configuration not stated): the growth inhibition is -0.15% in experiment [1]; 3.3% in experiment [2]; 7.2% in experiment [3]; 42.4% in experiment [4]; 3.45% in experiment [5]; 8.75% in experiment [6].

Consider `CC(C)c1ccc2c(c1)CC[C@H]1[C@](C)(COCCC#N)CCC[C@]21C`, for which the growth inhibition was -10.9% in experiment [1]; -28.2% in experiment [2]; -14.2% in experiment [3]; -63.1% in experiment [4]; -17.1% in experiment [5]; -30% in experiment [6].

Take `[O-]/[N+]1=[N+](\[O-])c2ccccc2COCc2ccccc21`: the growth inhibition in experiment [1] was -5.2%; in experiment [2], -12.3%; in experiment [3] it was -12.4%; in experiment [4], -44.5%; in experiment [5], -8.1%; in experiment [6] it was -14.2%.

`CCCCCP(=O)(CCC(C)C)CC(C)C` (configuration not stated): the growth inhibition was 8.95% in experiment [1]; 7.3% in experiment [2]; 20.7% in experiment [3]; 28.9% in experiment [4]; -10.6% in experiment [5]; -6.6% in experiment [6].

`O=C(CCCCCC(=O)NO)NO`: the growth inhibition was -0.8% in experiment [1]; -6.05% in experiment [2]; -7.2% in experiment [3]; -20.3% in experiment [4]; -9.4% in experiment [5]; -1.55% in experiment [6].

Turning to `c1ccc(-c2cc(-c3ccncc3)c(-c3ccccc3)nn2)cc1`, the growth inhibition was 7.85% in experiment [1]; 7.8% in experiment [2]; 24% in experiment [3]; 22% in experiment [4]; -1.1% in experiment [5]; 36.4% in experiment [6].

Regarding `C=C(Br)CNCC(=C)Br`, the growth inhibition in experiment [1] was 2.2%; in experiment [2], 7.25%; in experiment [3], 5%; in experiment [4] it was 9.65%; in experiment [5] it was 18.2%; in experiment [6] it was -18.6%.

As to `Fc1cccc(C2SCc3nc4cc5ccccc5cc4n32)c1` (configuration not stated), the growth inhibition in experiment [1] is -21.8%; in experiment [2] it was -1.25%; in experiment [3], 8.8%; in experiment [4], -0.45%; in experiment [5], -19.7%; in experiment [6] it was -9.65%.

With `O=C(NC(c1ccccc1)C(O)C(=O)OCc1ccc2c(c1)C(=O)c1ccccc1C2=O)c1ccccc1` (configuration not stated), the growth inhibition in experiment [1] is 10.9%; in experiment [2] it was 15.4%; in experiment [3], -23.3%; in experiment [4], -0.15%; in experiment [5], -8.9%; in experiment [6], 20.6%.

Consider `N#C/C(=C1\OC(=O)C(c2ccc(Br)cc2)=C1O)c1ccc(Br)cc1`, for which the growth inhibition in experiment [1] was 8.15%; in experiment [2] it was 2.45%; in experiment [3], -4%; in experiment [4] it was 5.3%; in experiment [5] it was -3.85%; in experiment [6] it was 26.4%.
